Compound activity as filed in PubChem.
PTHR1 agonist: qHTS for PTHR1 Agonists: Primary Screen. Potency, µM (titrated, usually from 115 µM), hits mostly activators. HEK293 GP2 PTHR1 cells, GloSensor cAMP luminescence, 1 h. AID 743266, 2014. Parathyroid hormone/parathyroid hormone-related peptide receptor (Homo sapiens), Q03431. hit rate 0.075% among 410,000; also: nearly all actives have a fitted effect of over 55% in size
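HEK-293-derived GP2 cells expressing PTHR1 and a GloSensor cAMP reporter, 3,000/well, plated overnight, given luciferin plus IBMX (each 0.5 mM as added) for 1 h at 37 °C, then compound for 1 h at 37 °C. Luminescence was read after 15 min at room temperature.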
GLP-1R inv ag: qHTS of GLP-1 Receptor Inverse Agonists (Inhibition Mode); AID 624417, 2012; Glucagon-like peptide 1 receptor (Homo sapiens), P43220; hit rate 1.6% among 410,000; Potency, µM (highest dose often 38.3 µM), most hits filed as inhibitors; HEK293 GLP-1R CRE-luciferase, luminescence, 24 h; GLP-1R form is constitutively active; also: nearly all actives have a fitted effect of over 55% in size
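Inverse agonists were sought by their lowering of basal cAMP reporter luciferase output in HEK293 cells stably carrying constitutively active human GLP-1R, after 24 h compound treatment.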
HEK293 tox: qHTS of GLP-1 Receptor Inverse Agonists: Cytotox Screen. hit rate 0.13% among 410,000. Potency, µM (titrated, usually from 38.3 µM), usual class: inhibitors. HEK293 cAMP-luciferase reporter cells, luminescence, 24 h;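 also: loss of luciferase light is scored as toxicity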
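A 23 nL compound transfer followed 12 hours of cell culture at 37 deg C; exposure then lasted 24 hr. Luciferase assay detection reagent was dispensed and plates read for luminescence after a 12 min room-temperature wait.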
GLP1R ag: qHTS of GLP-1 Receptor Agonists | Glucagon-like peptide 1 receptor (Homo sapiens), P43220 | HEK293 GLP-1R CRE-luciferase, luminescence, 4-6 h; cells express a hypersensitive GLP-1R form | Potency, µM (highest dose often 45.6 µM), usual class: activators | hit rate 0.007% among 380,000 | AID 624172, 2012
TRHR enhancer-1: qHTS for Small Molecule Agonists and Allosteric Enhancers of Human TRH Receptor: Primary Screen for Enhancers. TRHR cells, fluo-8 calcium fluorescence, EC20 TRH enhancement. Thyrotropin-releasing hormone receptor (Homo sapiens), P34981. hit rate 0.66% among 360,000. AID 493056, 2011. enhancement, % at 2 µM; in the data active = enhancement above about 30%
Target sequence (P34981 whole entry, looked up): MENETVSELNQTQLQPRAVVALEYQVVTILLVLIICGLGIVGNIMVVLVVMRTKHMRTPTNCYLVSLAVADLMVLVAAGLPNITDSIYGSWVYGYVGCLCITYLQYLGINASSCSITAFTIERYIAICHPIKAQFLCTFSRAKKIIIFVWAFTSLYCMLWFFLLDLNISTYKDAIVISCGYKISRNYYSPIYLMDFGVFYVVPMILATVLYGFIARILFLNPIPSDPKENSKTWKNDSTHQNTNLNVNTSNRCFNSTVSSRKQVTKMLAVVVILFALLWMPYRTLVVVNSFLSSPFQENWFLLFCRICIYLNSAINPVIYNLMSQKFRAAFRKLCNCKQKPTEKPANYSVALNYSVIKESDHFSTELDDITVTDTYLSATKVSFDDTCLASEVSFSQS
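Enhancer read-out: after compound pinning and an initial kinetic agonist-mode read, an EC20 of TRH (10 nM final) was injected and fluo-8 calcium signal (Ex 480/Em 530) followed at 1 s/cycle for 100 cycles in TRHR-expressing cells.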
TRHR agonist-1: qHTS for Small Molecule Agonists and Allosteric Enhancers of Human TRH Receptor: Primary Screen for Agonists; AID 493084, 2011; Thyrotropin-releasing hormone receptor (Homo sapiens), P34981; hit rate 0.18% among 360,000; activation, % at 2 µM; TRHR cells, calcium flux fluo-8, FDSS agonist mode; in the data active = activation above about 30%
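TRHR-expressing cells loaded with fluo-8 calcium dye; 23 nL library compound pin-transferred, kinetic FDSS fluorescence (Ex 480/Em 530) recorded about 180 s for agonist-induced calcium release, before a 10 nM TRH EC20 addition for potentiator mode.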
TRHR enhancer-2: qHTS for Small Molecule Agonists and Allosteric Enhancers of Human TRH Receptor: Confirmation Screen for Enhancers. shares compounds with TRHR enhancer-1. activity change, negative = inhibition, % at 46.1 µM. TRH receptor cell assay, enhancer confirmation qHTS. 970 tested, under 10 active;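 also: compound effect scored on response to added TRH at EC20 of 10 nM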
TRHR agonist-2: qHTS for Small Molecule Agonists and Allosteric Enhancers of Human TRH Receptor: Confirmation Screen for Agonists | shares compounds with TRHR enhancer-1 | TRHR-expressing cells, agonist activation read-out | Potency, µM (doses to about 46.1 µM), most hits filed as activators | hit rate 8% among 970 | AID 493078, 2011; also: nearly all actives have a fitted effect of over 75% in size
A number is an active result; 0 = inactive; ? = inconclusive; - = no result given. In the library only some 2.4% were active in any assay of this set; here they are far more common. Unless noted, calls follow the shape of the dose curve; as a rule, active = well fitted curve in the direction sought with a large enough effect; inconclusive = small, poorly fitted or top-dose-only effect, or another doubt; inactive = no such curve, though single readings can be large; an effect the other way counts as inactive or inconclusive.

SMILES | PTHR1 agonist | GLP-1R inv ag | HEK293 tox | GLP1R ag | TRHR enhancer-1 | TRHR agonist-1 | TRHR enhancer-2 | TRHR agonist-2
CC1(NC(=O)CCc2ccccc2)CCN(CCCc2ccccc2)C1=O (configuration not stated) | 0 | 0 | 0 | 0 | 0 | 0 | - | -
O=C(COc1ccc(F)cc1)Nc1nnc(S(=O)(=O)N2CCc3ccccc32)s1 | 0 | ? | 0 | - | 0 | 0 | - | -
CC(=O)Oc1ccc2c(c1)O/C(=C\c1ccncc1)C2=O | 0 | 0 | 0 | 0 | 0 | 0 | 0 | ?
Cc1ncoc1C(=O)N1CCCC(CCC(=O)NCc2ccccc2F)C1 (configuration not stated) | 0 | 0 | ? | 0 | 45.1 | 0 | 0 | 0
O=C(O)c1cc(C(=O)O)cc(-c2ccc(/C=c3/sc4nc5ccccc5n4c3=O)o2)c1 | 0 | ? | 0 | 0 | 0 | 0 | - | -
COc1ccc(Br)cc1C(=O)Nc1ccc(C(=O)NCC(C)C)cc1 | 0 | 0 | 0 | 0 | 46.4 | 0 | 0 | 0
Cc1cccc2nc3ccccc3cc12 | 0 | 0 | 0 | 0 | - | - | - | -
N=c1sccn1CC(=O)Nc1ccc(S(N)(=O)=O)cc1 | 0 | 0 | 0 | 0 | 53.6 | 0 | 0 | 0
CCOCCCNC(=O)c1cc(Sc2ccc(F)cc2)nc2ccccc12 | 0 | ? | 0 | 0 | 48.8 | 0 | 0 | 0
CCN(CC)C(=O)C1CCN(S(=O)(=O)c2c(C)noc2/C=C/c2cccc(OC)c2)CC1 | 0 | 0 | 0 | - | 0 | 0 | - | -
CCCc1nc([N+](=O)[O-])c(S(=O)(=O)c2ccccc2)n1CC(C)C | 0 | ? | ? | 0 | 0 | 0 | - | -
CN(C)S(=O)(=O)c1ccc(C(=O)NCC(=O)N/N=C/c2ccccc2)cc1 | 0 | 0 | 0 | 0 | 82.5 | 0 | 0 | 0
N#CCCn1cc(CNC2CCC(O)CC2)c2ccccc21 (configuration not stated) | 0 | 0 | 0 | 0 | 45.2 | 0 | ? | 0
Cc1ccsc1C(=O)OCC(=O)Nc1c(C)n(C)n(-c2ccccc2)c1=O | 0 | 0 | 0 | 0 | 0 | 0 | - | -
COc1ccc(Cn2nnnc2C(c2ccccc2)N2CCN(C3CCCC3)CC2)cc1 (configuration not stated) | 0 | ? | 0 | 0 | 47.5 | 0 | 0 | 0
O=C(O)c1cccc(-c2ccc(/C=c3/sc4nc5ccccc5n4c3=O)o2)c1 | 0 | 0 | 0 | 0 | 0 | 0 | 0 | ?
C[n+]1cn(CC(O)COCc2ccccc2)c2ccccc21 (configuration not stated) | 0 | 0 | 0 | 0 | 52.6 | 0 | 0 | 0
Cn1c(CCc2ccc(N)cc2)nc2ccccc21 | 0 | ? | 0 | 0 | 0 | 0 | - | -
CCn1cc(C(=O)N2CCN(c3ccc([N+](=O)[O-])cc3)CC2)c(=O)c2ccc(C)nc21 | 0 | 0 | 0 | 0 | 46.4 | 0 | 0 | 0
O=C(Nc1ncccc1O)c1c(O)c2ccccc2[nH]c1=O | 0 | 0 | 0 | 0 | 0 | 0 | 0 | 0
CN1OCC(S(=O)(=O)c2ccccc2)C1c1ccccc1 (configuration not stated) | 0 | 0 | 0 | 0 | 44.2 | 0 | 0 | 0
O=C(Nc1cccc(C(F)(F)F)c1)c1ccc2snnc2c1 | 0 | 0 | 0 | 0 | 0 | 0 | - | -
CC(C)=CCc1c(O)ccc(C(=O)Cc2ccccc2)c1O | 0 | ? | ? | 0 | 67.4 | 0 | 0 | ?
COc1ccc(NC(=S)NC(=O)/C=C/c2ccccc2)cc1 | 0 | 0 | 0 | 0 | 0 | 0 | - | -
CC(=O)N1CC(C)Oc2ccc(S(=O)(=O)NC(CC(=O)O)c3ccccc3)cc21 (configuration not stated) | 0 | 0 | 0 | 0 | 43.6 | 0 | 0 | 0
SMILES | PTHR1 agonist | GLP-1R inv ag | HEK293 tox | GLP1R ag | TRHR enhancer-1 | TRHR agonist-1 | TRHR enhancer-2 | TRHR agonist-2
O=C(NCCCN=C1NS(=O)(=O)c2ccccc21)c1ccc(F)cc1 | 0 | 0 | 0 | 0 | 57.9 | 0 | 0 | 0
O=C1C=C(CCc2ccccc2)CCC1 | 0 | 0 | 0 | 0 | - | - | - | -
O=S(=O)(NCc1ccccc1F)NCc1ccccc1F | 0 | 0 | 0 | 0 | 58.5 | 0 | 0 | 0
OCCCc1nc2ccccc2n1CCc1ccccc1 | 0 | 0 | 0 | 0 | 0 | 0 | - | -
CCC(Cn1nnc2ccccc2c1=O)NC(=O)Nc1ccc(C)cc1 (configuration not stated) | 0 | 0 | 0 | - | 0 | 0 | - | -
Cc1ccc(C(=O)NCCc2nnc3ccc(SCC(=O)N4CCCC4)nn23)cc1 | 0 | 0 | 0 | 0 | 0 | 0 | - | -
Cc1ccc(NC(=O)COC(=O)c2cc(Cl)ccc2Cl)c(Br)c1 | 0 | 0 | 0 | 0 | 0 | 0 | - | -
N#CNC(=Nc1cccc(C(F)(F)F)c1)SCc1ccc(C(=O)O)cc1 | ? | 0 | 0 | 0 | 46.5 | 0 | 0 | 0
COc1ccc(N/N=C(\C#N)C(N)=O)cc1 | 0 | 0 | ? | 0 | 45.5 | 0 | 0 | 0
Cc1cccc(N(C(=O)c2csnn2)C(C(=O)NC2CCCCC2)c2ccncc2)c1 (configuration not stated) | 0 | 0 | 0 | 0 | 54.5 | 0 | 0 | 0
C[C@@H](C(=O)N1CCNCC1)n1cc(CCCN=C(N)N)nn1 | 0 | 0 | 0 | 0 | 64.1 | 0 | 0 | 0
CCCCNC(=O)c1cc(-c2ccc(F)cc2)on1 | 0 | 0 | 0 | 0 | 41.0 | 0 | 0 | 0
CSc1ncc(C(=O)N2CCN(c3cccc(Cl)c3)CC2)c(C)n1 | 0 | 0 | 0 | - | 0 | 0 | - | -
CCOc1ccc(C(=O)Nc2ccc(N3CCN(C)CC3)cc2)cc1[N+](=O)[O-] | 0 | ? | 0 | 0 | 62.9 | 0 | 0 | 0
CC(=O)c1cc(NC(=O)c2ccc(C)cc2)c(=O)oc1/C=C/N(C)C | 0 | 0 | 0 | 0 | 0 | 0 | 0 | 20.6µM
COc1cc(/C=C2\SC(=S)N(N(C)c3ccccc3)C2=O)ccc1O | 0 | 0 | 0 | 0 | 0 | 36.5 | 0 | ?
N#Cc1ccc(OCC(=O)N2CCN(S(=O)(=O)c3ccc(Cl)s3)CC2)cc1 | 0 | ? | 0 | 0 | 0 | 0 | - | -
S=C(NC1CCCCC1)N1CCN(c2ccccn2)CC1 | 0 | 0 | 0 | 0 | 43.5 | 0 | 0 | 0
